WRN helicase inh: qHTS for Inhibitors of WRN Helicase | Bifunctional 3'-5' exonuclease/ATP-dependent helicase WRN (Homo sapiens), Q14191 | WRN helicase unwinding, fluorescent forked duplex, kinetic | Potency, µM (series often up to 114 µM), inactives show at the top dose activity change, negative = inhibition, actives largely listed as inhibitors | 360,000 compounds, 0.46% hits; also: potency is read from the fitted curve at half-maximal effect; % is scaled to controls: 0 for no effect and ±100 for the full control effect; nearly all actives have a fitted effect of over 55% in size
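Fluorescence dequenching readout, ex 525 nm/em 598 nm, kinetic mode: forked duplex DNA (100 nM final) with adjacent fluorophore and quencher unwound by WRN (20 nM final) with 2 mM ATP. Compound preincubation 15 min, room temperature.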
FEN1 inhibitor: qHTS Assay for the Inhibitors of Human Flap endonuclease 1 (FEN1). 390,000 compounds, 0.35% hits. P39748. Potency, µM (highest dose often 114 µM), for the others: at the top dose activity change, negative = inhibition, most hits filed as inhibitors. Recombinant FEN1 flap cleavage, fluorescence, 15 min; also: potency is read from the fitted curve at half-maximal effect; % is scaled to controls: 0 for no effect and ±100 for the full control effect; nearly all actives have a fitted effect of over 65% in size
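Steps: FEN1 (10 nM) dispensed; compound added by pin tool; 15 min at room temperature; substrate added to 50 nM final; reads at 0 min and 15 min; data normalized and fitted (four-parameter Hill).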
Pol eta inh-1: qHTS for Inhibitors of Polymerase Eta; DNA polymerase eta (Homo sapiens), Q9Y253; Potency, µM (series often up to 114 µM), without a hit: at the highest dose activity change, negative = inhibition, usual class: inhibitors; 390,000 compounds, 1.2% hits; recombinant Pol eta, fluorescent DNA replication assay; also: potency is read from the fitted curve at half-maximal effect; % is scaled to controls: 0 for no effect and ±100 for the full control effect
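Pol eta (10 nM) was preincubated with compounds for 15 min at room temperature, after which fluorescent replication substrate (50 nM final) was added to start the reaction. Fluorescence was read kinetically at 0 and 10 min.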
Pol iota inh: qHTS for Inhibitors of Polymerase Iota; Potency, µM (top dose mostly 115 µM), without a hit: at the highest dose activity, negative = inhibition, usual class: inhibitors; 390,000 compounds, 1% hits; DNA polymerase iota (Homo sapiens), Q9UNA4; AID 588590, 2011; Pol iota fluorescent replication assay, 10 min; also: potency is read from the fitted curve at half-maximal effect
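Pol iota at 10 nM preincubated 15 min with compounds at room temperature; reaction started with fluorescent substrate, 50 nM final. Fluorescence read kinetically at 0 and 10 min; buffer-only wells as negative control.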
POLB inh: qHTS Assay for Inhibitors of DNA Polymerase Beta. P06746. Pol beta primer extension/strand displacement, fluorescence kinetic. Potency, µM (series often up to 114 µM), without a hit: at the highest dose activity change, negative = inhibition, usual class: inhibitors. 340,000 compounds, 1.3% hits; also: potency is read from the fitted curve at half-maximal effect; % is scaled to controls: 0 for no effect and ±100 for the full control effect
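Pol beta (10 nM) was preincubated with compound for 15 min at room temperature. The reaction was then started with 50 nM substrate and read immediately and after a further 10 min at room temperature.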
Pol kappa inh-1: qHTS for Inhibitors of Polymerase Kappa; 400,000 compounds, 0.53% hits; Potency, µM (top dose mostly 107 µM), for inactives: at the top dose activity, negative = inhibition, actives largely listed as inhibitors; AID 588579, 2011; purified Pol kappa, fluorescent DNA synthesis assay, 10 min; DNA polymerase kappa (Homo sapiens), Q9UBT6; also: potency is read from the fitted curve at half-maximal effect; % is scaled to controls: 0 for no effect and ±100 for the full control effect
Target sequence (Q9UBT6 whole entry, looked up): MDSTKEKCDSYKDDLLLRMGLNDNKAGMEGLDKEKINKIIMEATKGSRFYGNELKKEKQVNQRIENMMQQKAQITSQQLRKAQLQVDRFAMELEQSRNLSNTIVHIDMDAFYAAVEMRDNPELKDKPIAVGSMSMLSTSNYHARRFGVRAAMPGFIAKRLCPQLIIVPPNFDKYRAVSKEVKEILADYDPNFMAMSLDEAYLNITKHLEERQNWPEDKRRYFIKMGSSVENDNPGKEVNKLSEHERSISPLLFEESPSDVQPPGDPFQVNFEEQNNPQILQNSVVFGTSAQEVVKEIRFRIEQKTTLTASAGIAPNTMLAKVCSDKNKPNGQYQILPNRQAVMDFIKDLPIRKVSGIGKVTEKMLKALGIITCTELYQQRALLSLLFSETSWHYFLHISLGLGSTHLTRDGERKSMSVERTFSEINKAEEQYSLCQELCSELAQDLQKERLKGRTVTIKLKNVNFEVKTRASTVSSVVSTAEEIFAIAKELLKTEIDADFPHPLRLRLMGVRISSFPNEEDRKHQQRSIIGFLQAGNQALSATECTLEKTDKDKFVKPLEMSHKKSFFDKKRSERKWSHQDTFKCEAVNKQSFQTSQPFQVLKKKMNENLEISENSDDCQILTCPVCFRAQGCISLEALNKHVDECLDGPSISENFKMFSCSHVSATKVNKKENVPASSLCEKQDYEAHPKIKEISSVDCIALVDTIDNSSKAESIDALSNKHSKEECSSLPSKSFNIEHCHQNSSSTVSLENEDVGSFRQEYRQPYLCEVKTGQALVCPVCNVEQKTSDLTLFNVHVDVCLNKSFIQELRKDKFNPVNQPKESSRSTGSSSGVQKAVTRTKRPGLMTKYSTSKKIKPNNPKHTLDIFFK
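Pol kappa 10 nM + cpd, 15 min RT; start w/ substrate 50 nM final; fluorescence kinetic read, 0 and 10 min. Neg ctrl: buffer, no enzyme.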
TbPGK inh: qHTS for inhibitors of Phosphogylcerate Kinase: Hit Validation Screen | TbPGK coupled GAPDH assay, Kinase-Glo luminescence | 500 compounds, 79% hits | Potency, µM (top dose mostly 57.5 µM), for inactives: top-dose activity change, negative = inhibition, usual class: inhibitors | shares compounds with Pol kappa inh-1; also: potency is read from the fitted curve at half-maximal effect; % is scaled to controls: 0 for no effect and ±100 for the full control effect; nearly all actives have a fitted effect of over 65% in size
POLI cherry-pick: qHTS for Inhibitors of Polymerase Iota: Confirmatory Assay for Cherry-picked Compounds | shares compounds with Pol kappa inh-1 | Pol iota primer extension, TAMRA/BHQ fluorescence | Potency, µM, most hits filed as inhibitors | 1,500 compounds, 77% hits | AID 720496, 2013; also: potency is read from the fitted curve at half-maximal effect
GALK confirm: Confirmation Assay for Inhibitors of Human Galactokinase (GALK); shares compounds with Pol eta inh-1; Potency, µM (doses to about 115 µM), for inactives: at the highest dose activity, negative = inhibition, usual class: inhibitors; purified GALK, Kinase-Glo ATP depletion luminescence; AID 2015, 2009; 150 compounds, 70% hits
Redox cycling: Confirmatory Assay for Inhibitors of Human Galactokinase (GALK): Phenol-HRP redox assay counterscreen; shares compounds with Pol eta inh-1; Phenol red-HRP H2O2 redox cycling, absorbance 600 nm; Potency, µM (doses to about 115 µM), inactives show at the highest dose activity change, negative = H2O2 signal, most hits filed as inhibitors; 150 compounds, 40% hits
HEK293 viability: Secondary Assay for Inhibitors of Human Galactokinase (GALK): HEK-293 Cell Viability Assay; shares compounds with Pol eta inh-1; HEK-293 viability, ATP luminescence (CellTiter-Glo), 24/48 h; Potency, µM (titrated, usually from 46.1 µM), for inactives: at the highest dose activity change, negative = cytotoxicity, actives largely listed as inhibitors; 170 compounds, 10% hits; AID 2547, 2010; also: potency is read from the fitted curve at half-maximal effect; % is scaled to controls: 0 for no effect and ±100 for the full control effect
Pol kappa inh-2: qHTS for Inhibitors of Polymerase Kappa: Confirmatory Assay for Cherry-picked Compounds; purified Pol-kappa, fluorescent strand-displacement substrate; Potency, µM, hits mostly inhibitors; 920 compounds, 76% hits; shares compounds with Pol eta inh-1; also: potency is read from the fitted curve at half-maximal effect
Pol eta inh-2: qHTS for Inhibitors of Polymerase Eta: Confirmatory Assay for Cherry-picked Compounds; 2,600 compounds, 64% hits; Potency, µM, hits mostly inhibitors; Pol eta primer extension, TAMRA/BHQ fluorescence, 10 min; shares compounds with Pol eta inh-1; also: potency is read from the fitted curve at half-maximal effect
Starred values were filed as active, the others as inactive; ! = not confirmed by another sample; [ ] = remark or other dose. The list is not random: actives were taken first. Their share in the collection is about 2.4%. Calls follow the shape of the dose curve; as a rule, active = well fitted curve in the direction sought with a large enough effect; inconclusive = small, poorly fitted or top-dose-only effect, or another doubt; inactive = no such curve, though single readings can be large; an effect the other way counts as inactive or inconclusive.

Results for CCOC(=O)c1cnc2ccc(OC(F)(F)F)cc2c1Nc1ccccc1C(=O)O ?
FEN1 inhibitor: -6%; Pol eta inh-1: -14%; Pol iota inh: 1%; POLB inh: 21%; Pol kappa inh-1: 2%; TbPGK inh: -17%

Results for CC(=O)Nc1ccc(N=Cc2c(O)c(C(=O)Nc3ccccc3)cc3ccccc23)cc1 ?
WRN helicase inh: -28%[11.6 µM]; FEN1 inhibitor: -6%; Pol eta inh-1: inconclusive; Pol iota inh: 7%; POLB inh: inconclusive; Pol kappa inh-1: 5%; POLI cherry-pick: 30*; Pol kappa inh-2: 75*; Pol eta inh-2: 76*

Results for O=C1c2ccccc2C(c2nnnn2-c2ccc3c(c2)OCCO3)N1CCc1ccccc1F (configuration not stated) ?
WRN helicase inh: 0%

What do the screens show for `N#C/C(=C\c1ccc(O)c(O)c1)C(=O)c1ccc(O)c(O)c1`?
WRN helicase inh: 0.17µM*; FEN1 inhibitor: 1.4µM*; Pol eta inh-1: 0.13µM*!; Pol iota inh: 1.1µM*; POLB inh: 0.063µM*; Pol kappa inh-1: 0.34µM*; TbPGK inh: 0.33µM*; POLI cherry-pick: 0.75*; Pol kappa inh-2: 0.38*; Pol eta inh-2: 0.67*

Results for NC1=C(Cl)C(=O)c2ccc(S(N)(=O)=O)cc2C1=O ?
WRN helicase inh: inconclusive; FEN1 inhibitor: 0%; Pol eta inh-1: 10µM*; Pol iota inh: 4µM*; Pol kappa inh-1: -19%; POLI cherry-pick: 75*; Pol eta inh-2: 38*

How did Cc1ccc(CS(=O)Cc2ccc(C(=O)NCc3ccc4c(c3)OCO4)o2)cc1 (configuration not stated) do in these assays?
WRN helicase inh: 4%; FEN1 inhibitor: -15%; Pol eta inh-1: -25%; Pol iota inh: 39%; POLB inh: 43%; Pol kappa inh-1: 2%

What do the screens show for `CN(C)c1ccc(-c2cc[nH]c(=O)c2N)cc1`?
POLI cherry-pick: inconclusive

What do the screens show for `O=C1C=C(N2CCOCC2)c2ccccc2C1=O`?
WRN helicase inh: -19%; FEN1 inhibitor: -18%; Pol eta inh-1: 5.6µM*; Pol iota inh: 1.8µM*; POLB inh: -11%; Pol kappa inh-1: -8%; POLI cherry-pick: 17*; GALK confirm: 8.4µM*; Redox cycling: 4.7µM*; HEK293 viability: 14µM*; Pol eta inh-2: 7.6*

Results for O=C(COC(=O)Cc1cccc(C(F)(F)F)c1)NCc1ccco1 ?
WRN helicase inh: inconclusive; FEN1 inhibitor: 3%; Pol eta inh-1: 5µM*; Pol iota inh: inconclusive; Pol kappa inh-1: 45µM*; POLI cherry-pick: 60*; Pol kappa inh-2: 24*; Pol eta inh-2: 30*

What do the screens show for `CC1=C/C(=C\c2ccc(Br)o2)C(=O)O1`?
WRN helicase inh: 20µM*; FEN1 inhibitor: inconclusive; Pol eta inh-1: 2.2µM*; Pol iota inh: 10µM*; POLB inh: 6.3µM*; Pol kappa inh-1: 25µM*; TbPGK inh: 3.7µM*; POLI cherry-pick: 17*; Pol kappa inh-2: 17*; Pol eta inh-2: 11*

Results for COc1ccc(NC(=O)c2oc3ccccc3c2NC(=O)Cc2ccc(F)cc2)c(OC)c1 ?
FEN1 inhibitor: 1%; Pol eta inh-1: -16%; Pol iota inh: 60%; POLB inh: 15%; Pol kappa inh-1: 0%

What do the screens show for `CCOc1ccc(NC(=O)N(Cc2c[nH]c3ccccc23)C2CCCCC2)cc1`?
FEN1 inhibitor: -13%; Pol eta inh-1: -12%; Pol iota inh: 0%; POLB inh: 6%; Pol kappa inh-1: -4%

What do the screens show for `Cc1cc(C)c(S(=O)(=O)NCCc2csc3nc(-c4ccc(Cl)cc4)nn23)c(C)c1`?
FEN1 inhibitor: -24%; Pol eta inh-1: -19%; Pol iota inh: 2%; POLB inh: 0%; Pol kappa inh-1: -11%[60.1 µM]

What do the screens show for `Cc1ccc(NC(=O)COc2ccccc2C(=O)Nc2ccccc2)cc1`?
FEN1 inhibitor: -26%; Pol iota inh: 9%; Pol kappa inh-1: -6%

Results for Cc1ccc(CNC(=O)CCCCCn2c(=O)[nH]c3ccccc3c2=O)cc1 ?
FEN1 inhibitor: -3%; Pol eta inh-1: -15%; Pol iota inh: 23%; POLB inh: 0%; Pol kappa inh-1: -1%[60.1 µM]

Assay outcomes deposited in PubChem BioAssay by National Center for Advancing Translational Sciences (NCATS).
